Screens (PubChem BioAssay)
Compounds with a hit are over-represented: about 17% of the library has one in this group of screens.
TDP1 cell CPT – growth inhibition of DT40 Tdp1-/-;hTDP1 cells with camptothecin (screen for TDP1 inhibitors) | chicken DT40 Tdp1-/-;hTDP1 cells + 20 nM CPT, ATP luminescence, 48 h | Potency, µM (top dose mostly 46.2 µM), hits mostly inhibitors | actives 12% (n = 420,000) | AID 686979; also: nearly all actives have a fitted effect of over 55% in size
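Chicken DT40 Tdp1-/- cells complemented with human TDP1, 400 cells/well, exposed to compounds plus 20 nM camptothecin for at least 48 h at 37 C; viability read as ATP content by CellTiter-Glo luminescence.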
S2 tox – cell viability loss in ATXN counter-screen; actives 0.49% (n = 400,000); AID 651635; Potency, µM (top dose mostly 56.7 µM), hits mostly cytotoxic; S2 cells (HEK-293 line with an ATXN2-luciferase reporter) viability, CellTiter-Fluor protease fluorescence, 24 h; also: nearly all actives have a fitted effect of over 40% in size
HepG2 tox – HepG2 cytotoxicity, counter-screen for TGF-b inhibitors | actives 0.76% (n = 410,000) | HepG2 CAGA-GFP viability, ATP luminescence, 18 h | Potency, µM (titrated, usually from 46.1 µM), actives largely listed as cytotoxic
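HepG2 CAGA-GFP cells (1000/well, DMEM with 1% FBS) received compound, then TGF-beta at 500 pg/mL final, and were incubated 18 hours at 37 degrees C. Viability was read by CellTiter-Glo luminescence. Media-only wells were set as complete cell-killing and DMSO as no toxicity.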
TGFb SMAD3 inh – inhibitors of TGF-b signaling; HepG2 CAGA-GFP TGF-b/SMAD3 reporter, GFP fluorescence, 18 h; TGF-beta stimulated, 500 pg/mL final; Potency, µM (highest dose often 46.1 µM), usual class: inhibitors; actives 1.2% (n = 410,000); AID 588855; also: nearly all actives have a fitted effect of over 65% in size
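Smad-responsive CAGA-GFP expression was quantified in HEPG2 cells exposed to compounds and 500 pg/mL final TGF-beta for 18 h at 37 degrees C; unstimulated wells defined full inhibition.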
DT40 TDP1 no CPT – qHTS for Inhibitors of human tyrosyl-DNA phosphodiesterase 1 (TDP1): qHTS in cells in absence of CPT; DT40 Tdp1-/- hTDP1 cells, no CPT, ATP luminescence, 48 h; Potency, µM (top dose mostly 46.2 µM), actives largely listed as inhibitors; actives 15% (n = 420,000); AID 686978, 2013; also: nearly all actives have a fitted effect of over 55% in size
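Camptothecin absent (DMSO only). Human TDP1-complemented DT40 knockout cells, 400 cells/well, 37 °C for minimum 48 hr; ATP measured via CellTiter-Glo, 30 min dark incubation, luminescence.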
ATXN2 expr inh – ATXN2 expression inhibition. HEK-293 ATXN2-luciferase reporter, luminescence, 24 h. Potency, µM (top dose mostly 57 µM), hits mostly inhibitors. actives 0.72% (n = 360,000); also: nearly all actives have a fitted effect of over 55% in size
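qHTS (up to 57 uM final) was run with 24 h compound exposure of reporter cells at 37 °C. Each well was multiplexed: SteadyGlo luminescence measured ATXN2-luciferase expression after a fluorogenic Gly-Phe-AFC viability readout (25 uM final).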
Numbers stand for hits; 0 = inactive; ? = inconclusive; - = no result shown; [ ] = dose if it differs, or a comment. Calls follow the shape of the dose curve; as a rule, active = well fitted curve in the direction sought with a large enough effect; inconclusive = small, poorly fitted or top-dose-only effect, or another doubt; inactive = no such curve, though single readings can be large; an effect the other way counts as inactive or inconclusive.

SMILES	TDP1 cell CPT	S2 tox	HepG2 tox	TGFb SMAD3 inh	DT40 TDP1 no CPT	ATXN2 expr inh
O=C(Nc1ccc(NC(=O)c2ccco2)nc1)c1ccco1	0	0	0	0	0	-
COc1ccc(C=C2C(=O)c3ccccc3C2=O)cc1O	0	0	0	0	0	0
Cc1nc(N2CCC(C)CC2)c2oc3ccccc3c2n1	?	0	0	0	?	0
CC1CCN(c2c(NCc3ccc(C(=O)N4CCc5ccccc54)cc3)c(=O)c2=O)CC1	5.17µM	?	0	?	5.8µM	0
CCc1ccccc1NC(=O)Nc1cc(C(=O)NCc2ccc(OC)cc2)ccc1N1CCCC1	11.6µM	0	0	0	9.2µM	0
O=C(Nc1ccc(Cl)c(C(F)(F)F)c1)C1Cc2c(-c3ccccc3)ccnc2O1 (stereo not given)	?	?	11µM	14µM	?	0
CC(C)CC(N)c1csc(Nc2ccccn2)n1 (stereo not given)	15µM	?	0	?	?	?
CCOC(=O)c1nn(-c2ccc(F)cc2)cc1O	0	0	0	0	0	-
COC(=O)c1ccccc1NC(=O)c1ccc(COc2cc(C)cc(C)c2)o1	?	0	0	0	23.1µM	0
O=C(NNC(=S)Nc1cccc(C(F)(F)F)c1)c1ccncc1	0	0	0	0	0	-
CCOC(=O)C1=C(C)NC(=O)NC1c1ccc(Br)o1 (stereo not given)	0	0	0	0	0	0
CCCc1cc(=O)[nH]c(SCC(=O)NC2(C#N)CCCCC2)n1	0	0	0	0	0	0
COc1cc2ccccc2cc1C(=O)Nc1ccc(C)cn1	0	0	0	0	0	0
O=C(CN1CCC(C(=O)c2cccc(Cl)c2)CC1)Nc1ccc(C(=O)O)cc1	0	0	0	0	0	0
O=C(O)c1ccc(C2Nc3ccccc3C(=O)N2Cc2ccccc2)cc1 (stereo not given)	0	0	0	0	0	0
CN(C(=O)CSc1nc2ccccc2n1CC(=O)N(C)C1CCCCC1)c1ccccc1	?	?	0	0	18µM	0
COc1ccc(NC(=O)c2cc(C3CCCCN3S(=O)(=O)c3ccc(F)cc3F)on2)c(C)c1 (stereo not given)	?	?	0	?	14.6µM	0
Cc1ccc(OC(=O)c2cccc([N+](=O)[O-])c2)c(-n2nc3ccccc3n2)c1	0	0	0	0	0	0
O=C(C1=C[C@H](c2ccccc2)C[C@H](OCc2ccc(CO)cc2)O1)N1CCN(Cc2ccc3c(c2)OCO3)CC1	?	?	0	0	21µM	?
CC12CCC(=O)C=C1CCC1C3CC(O)C(O)(C(=O)CO)C3(C)CC(O)C12F (stereo not given)	0	0	0	0	0	0
CC(=O)c1ccc(OCc2cc(C(=O)N(C)C(C)c3ccon3)no2)cc1 (stereo not given)	?	0	0	0	18.4µM	0
COc1ccc(CN(C)c2ncnc3sccc23)c(OC)c1OC	12µM	0	0	?	21µM	0
CCc1cc(=S)n2c([nH]c3ccccc32)c1C#N	16µM	-	0	7.9µM	23µM	?
CCc1cccc(C)c1NC(=O)C1CCN(S(=O)(=O)c2c(C)noc2/C=C/c2c(C)cc(C)cc2C)CC1	?	-	0	0	10µM	-
COc1ccc(C#Cc2ccc3c(c2)O[C@@H](CN(C)C(=O)Nc2cccc(OC)c2)[C@H](C)CN([C@@H](C)CO)S3(=O)=O)cc1	0	0	0	0	18µM	0
SMILES	TDP1 cell CPT	S2 tox	HepG2 tox	TGFb SMAD3 inh	DT40 TDP1 no CPT	ATXN2 expr inh
COc1ccccc1-c1noc2c1C(=O)N(C(=O)OC(C)(C)C)CC2	0	0	0	0	0	0
NC(=O)c1sc2nc3c(c(-c4ccco4)c2c1N)CCCC3	?	0	0	?	16.4µM	-
O=C(Nc1ccccc1)C(=O)Nc1ccc2c(c1)N(C(=O)C1CC1)CCC2	21µM	0	0	0	23µM	0
COc1cc(OC)c(C(=O)OCC(=O)NCCc2ccccc2)cc1OC	?	0	0	0	0	0
O=C(CN1CCN(CC(=O)Nc2ccccc2Cl)CC1)Nc1ccc(F)c(F)c1	?	0	0	?	23.1µM	-
Cc1ccc(C(=O)N2CCN(c3cccc(C)c3C)CC2)cc1S(=O)(=O)N1CCOCC1	16µM	0	0	0	23µM	0
CC(C)c1ccc2oc(-c3cc(NC(=O)c4cccnc4)ccc3Cl)nc2c1	?	?	0	?	16µM	?
Cc1cnc(C(=O)NNC(=O)c2ccc(Br)cc2)cn1	3.7µM	0	0	0	5.8µM	?
Cn1c(=O)n(Cc2ccc(Cl)cc2)c2ccccc21	0	0	0	0	0	0
O=C(NCc1ccco1)c1cccnc1Cl	0	0	0	0	0	0
Cc1cc(C)cc(-n2c(SCC(=O)Nc3cccc(F)c3)nc3c([nH]c4ccccc43)c2=O)c1	0	0	0	0	?	0
N#Cc1ccc(NC(=O)c2ccc3c(c2)nnn3C2CCCC2)cc1	0	0	0	?	0	0
CCNC(=O)C1(C)CCCN(C(=O)c2ccc3c(c2)C(C)(C)CCC3(C)C)C1 (stereo not given)	5.8µM	?	0	0	6.51µM	0
COc1ccc(CNc2ncncc2-c2ccccc2Cl)c(OC)c1	0	-	-	-	0	-
Cc1cccc(-c2noc(CCC(=O)NCc3ccco3)n2)c1	?	0	0	0	0	0
Cc1c(C(=O)Nc2ccc(F)cc2)oc2ccc(S(=O)(=O)N3CCCCCC3)cc12	18.4µM	0	0	0	18.4µM	0
Cc1ccc(NC(=O)CNC(=O)OCc2ccccc2)cc1C	?	0	0	0	0	0
COc1ccccc1-c1ccc2ncnc(Nc3ccccc3)c2c1	21µM	-	-	-	0	-
CN(C)S(=O)(=O)c1ccc(NC(=O)Cc2ccc(S(=O)(=O)N3CCOCC3)s2)cc1	0	0	0	0	0	0
COc1cccc(OC)c1C(=O)N1CCN(Cc2c[nH]c3ccccc23)CC1	0	0	0	0	0	-
CCc1nn2c(-c3ccccc3OC)ccnc2c1-c1ccccc1	?	0	0	0	20.6µM	0
COc1cc(/C=C/c2ccc3cccc(OC)c3n2)c(OC(C)=O)c([N+](=O)[O-])c1	11.6µM	-	0	?	14.6µM	?
c1ccc(CC[n+]2ccncc2)cc1	0	-	0	0	0	-
Cc1ccc(Nc2sc(C(=O)c3ccccc3)c(N)c2C(N)=O)cc1	?	0	0	0	?	0
CCCCNc1c(-c2ccc(SC3CCCCC3)c(OC)c2)nc2ccc(C)cn12	23µM	?	8.9µM	?	18µM	?
